Screening data as filed in PubChem.
aSyn yeast inh: alpha-synuclein toxicity inhibition in yeast; Potency, µM (titrated, usually from 46.1 µM), without a hit: top-dose growth rescue (activation), actives largely listed as activators; 370,000 compounds, 0.14% hits; Yeast expressing alpha-synuclein, growth rescue, BacTiter-Glo, 24 h; note: % of control where 0% means no effect; nearly all actives have a fitted effect of over 65% in size
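Rescue of yeast growth: cells expressing toxic alpha-synuclein, induced in galactose at OD600 0.02, incubated with compound 24 h at 30 C. ATP luminescence quantified growth; inhibitors of toxicity appear as activators.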
Abeta yeast res: compounds reversing amyloid beta toxicity in yeast. yeast expressing A-beta42, growth rescue, OD600, 48 h; response scale: 0% DMSO, 100% iron-clioquinol control. Potency, µM (doses to about 46.1 µM), most hits filed as activators. 410,000 compounds, 0.063% hits; note: nearly all actives have a fitted effect of over 55% in size
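Growth rescue measured by 600 nm absorbance after 48 h yeast culture at 30 C with compound. Values normalized between DMSO and an equimolar ferric chloride plus clioquinol control.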
FUS suppressor: FUS proteinopathy suppression in yeast; S. cerevisiae FUS-expressing, growth rescue, OD600, 24 h; Potency, µM (highest dose often 76.6 µM), most hits filed as activators; 390,000 compounds, 0.24% hits; AID 1347120;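 note: plate controls were DMSO vehicle for no effect and reference control for full effect; nearly all actives have a fitted effect of over 55% in size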
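Compound concentration series was pinned onto galactose-induced FUS-expressing yeast seeded at OD 0.005. Plates sat 24hr at 30C; absorbance at 600 nm gave growth. DMSO served as background control.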
TDP43 rescue: TDP-43 toxicity inhibition in yeast. Potency, µM (top dose mostly 46.1 µM), without a hit: at the top dose growth rescue (activation), most hits filed as activators. TDP-43 expressing yeast growth rescue, BacTiter-Glo, 24 h. 410,000 compounds, 1.8% hits; note: % of control where 0% means no effect; nearly all actives have a fitted effect of over 50% in size
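Yeast cells expressing TDP-43 under galactose induction are exposed to compounds for 24 hr at 30 deg C. BacTiter-Glo luminescence measures growth, so protective compounds score as activators.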
An asterisk follows results filed as active; i = inactive; ? = inconclusive; / = not tested or not shown; [ ] = remark or other dose. Most compounds without a hit are left out; they make up all but 2.1% or so of the library. Calls come from the whole dose curve; as a rule, active = well fitted curve in the direction sought with a large enough effect; inconclusive = small, poorly fitted or top-dose-only effect, or another doubt; inactive = no such curve, though single readings can be large; an effect the other way counts as inactive or inconclusive. Potency is the fitted concentration of half-maximal effect.

SMILES	aSyn yeast inh	Abeta yeast res	FUS suppressor	TDP43 rescue
Cc1cc(C)c(/C=C/c2onc(C)c2S(=O)(=O)N2CCC(C(=O)Nc3ccc(Cl)c(C(F)(F)F)c3)CC2)c(C)c1	/	i	i	0%
O=C(NCc1ccco1)c1ccc(N2CCCCC2)c([N+](=O)[O-])c1	6%	i	i	?
O=C(NCCc1ccccc1)c1nn(-c2ccccc2Cl)nc1CO	/	i	i	35µM*
COc1cccc(C(=O)Nc2cccc(-c3ccccc3)c2)c1	-1%	i	i	18µM*
Clc1ccccc1-c1ccc(/C=N/n2cnnc2)o1	6%	i	i	11µM*
O=C(Oc1ccccc1/C=C\C(=O)c1cc2ccccc2o1)c1ccccc1	28%	i	/	22µM*
CCOC(=O)N1CCN(c2ncc3c(n2)CC(c2ccc(Cl)cc2)CC3=O)CC1 (stereo not drawn)	2%	i	i	13µM*
Clc1ccccc1Nc1nc(-c2ccncc2)nc2ccccc12	1%	i	i	35µM*
O=C(Nc1cc(Cl)ccc1F)C1CCCN(c2nnc(-n3cccc3)s2)C1 (stereo not drawn)	/	/	i	/
COc1cccc2sc3ccc(C#CC4(O)CCCCC4)cc3c(=O)c12	-7%	i	?	16µM*
COc1ccccc1NC(=O)Cc1ccc(-c2ccccc2)cc1	-12%	i	i	16µM*
CC1CCc2onc(C(=O)NCc3ccco3)c2C1 (stereo not drawn)	0%	i	i	25µM*
Cc1ccc(NC(=O)/C(C#N)=C/c2cc(C)n(-c3ccc(Br)cc3)c2C)cc1C	/	i	?	4µM*
CC(C)Nc1ncnc2c1cnn2-c1ccccc1	2%	i	i	?
CCOC(=O)c1c(C=O)c(C)n(Cc2ccc(Cl)cc2)c1C	9%	i	i	35µM*
CCc1nc2cccnc2n1-c1ccc(CC(=O)Nc2ccccc2Cl)cc1	/	i	i	20%
CCN(Cc1ccccc1)C(=O)C1CCCN(c2ncccn2)C1 (stereo not drawn)	/	/	i	/
N#Cc1c[nH]n2c(NC3CCCCC3)c(-c3ccccc3F)nc12	/	i	i	20%[9.22 µM]
CCCCCCC(=O)NC1CCCCN(Cc2cccc(Cl)c2)C1=O (stereo not drawn)	/	/	i	/
Cc1ccccc1CNC(=O)Cn1c(=O)c2cccn2c2cccnc21	/	i	i	21%
Nc1ccc(N=Nc2ccccc2O)c(N)c1	-8%	i	i	22%
COc1ccc(-n2nc([N+](=O)[O-])c(=NCCC3=CCCCC3)n2O)cc1	9%	i	i	20µM*
Nc1nc(Cl)nc2c1ncn2[C@@H]1O[C@H](COP(=O)(O)OP(=O)(O)OP(=O)(O)O)[C@@H](O)[C@H]1O	21µM*	/	/	/
O=c1c2ccccc2nc(-c2ccccc2)n1O	24%	i	i	-2%
CCc1nnc(NC(=O)c2nc(SCc3ccccc3F)ncc2Cl)s1	/	i	i	18µM*
SMILES	aSyn yeast inh	Abeta yeast res	FUS suppressor	TDP43 rescue
Cc1nc2ccc(NC(=O)Cc3ccc4c(c3)OCCO4)cc2s1	-49%	i	/	3.5µM*
CC(=O)c1cccc(NC(=O)c2cccn2-c2nnc(N3CCCCC3)s2)c1	/	i	i	-5%
CCCCCCCCCCOC(=O)Cn1c(COc2ccccc2)[n+](C)c2ccccc21	-13%	i	i	-84%
CNc1cncc(-c2cccc(OC)c2F)n1	3%	i	i	28µM*
Cc1cccc(C)c1-n1c(C)cc(/C=N/NC(N)=S)c1C	9%	?	?	11µM*
COc1ccc(C2CC(=O)c3cnc(NC(=O)c4cccc(OC)c4)nc3C2)cc1 (stereo not drawn)	1%	i	i	?
O=C(c1ccc2c(c1)OCCO2)N(Cc1cccnc1)c1nc2c(Cl)cccc2s1	/	i	i	22µM*
COc1ccccc1C(=O)NNC1=C(C(=O)C(F)(F)F)CCC1	3.5µM*	?	i	-10%
c1ccc(CNc2nc(NCc3ccco3)nc(N3CCOCC3)n2)cc1	3%	i	i	21%
O=C(OCc1csc(Nc2ccccc2)n1)c1ccc(Cl)cc1	-17%	?	i	10µM*
COc1ccccc1CNS(=O)(=O)c1ccc2c(c1)NC(=O)CC(=O)N2	/	i	i	25%
Cc1ccc(Nc2c(-c3ccc(C)o3)nc3ccccn23)cc1	-23%	/	/	/
